Our source for the max response and Potency values is PubChem BioAssay (Tox21).

Each structure is given as a SMILES string. Records with an inconclusive call do not appear. Activity calls are given as the source filed them. Calls come from the whole dose curve; as a rule, active = well fitted cell-killing curve with a large enough effect in the repeat runs; inconclusive = weak or mixed curves, or effect the other way; inactive = flat fitted curve, though single readings scatter.
% is set by controls: 0 for no effect and ±100 for the full control effect; potency is the fitted concentration of half-maximal effect.

This assay in a line: qHTS RealTime-Glo MT Cell Viability Assay in HEK293 cells - 40 hour (AID 1224874). Note: nearly all actives have a fitted effect of over 50% in size. The settings on record: RealTime-Glo luminescence; max response: active compounds read low. From the text:
U.S. Tox21 Program National Center for Advancing Translational Sciences [NCATS] NIH Chemical Genomics Center [NCGC] U.S. Environmental Protection Agency [EPA] National Institutes of Environmental Health Sciences [NIEHS] National Toxicology Program [NTP] U.S. Food and Drug Administration [FDA] Tox21 Assay Overview: Measure of cell viability is critical in the cell-base assay. Analysis of cell viability is necessary for the characterization of cell responses to cytotoxic drugs and environmental stress. A RealTime-Glo MT Cell Viability Assay to monitor cell viability in real time of continues cell culture during 40 hours of compound treatment was used to screen Tox21 10K library compounds in Hek293 cells. The RealTime-Glo MT Cell Viability Assay is a nonlytic, homogeneous, bioluminescent method to measure cell viability in real time using a simple, plate-based method. The assay involves adding NanoLuc luciferase and a cell-permeant prosubstrate to cells in culture. Viable cells reduce the proprietary prosubstrate to generate a substrate for NanoLuc luciferase. This substrate diffuses from cells into the surrounding culture medium, where it is rapidly used by the NanoLuc Enzyme to produce a luminescent signal. The signal correlates with the number of viable cells, making the assay well suited for cytotoxicity studies.
Tox21 Assay Protocol Summary: The mixture of Hek293 cell suspension and reagents were dispensed at 600cells/6 ul/well in 1536-well tissue culture treated black solid bottom plates using a Multidrop dispenser. After the assay plates were incubated at a 37 C/5% CO2 incubator for 5 hours, 23 nL of compounds dissolved in DMSO, positive and negative controls was transferred to the assay plate by a pintool work station. The plates were incubated at 37 C for 40 hours. The luminescence intensity were measured at 0h, 8h, 16h, 24h, 32h and 40h time points using ViewLux plate reader during compound treatment.
(qHTS replaces the single test concentration by a dilution series.)
Consider `CCCCC/C=C/CC(=O)OC`, for which the max response is -0.743% (inactive).

As for `CCC(CO)CO`, the max response is -4.1% (inactive).

For `CCCCC(CC)C(=O)OC(C)C` (stereo not given), the max response was 3.8% (inactive).

For `COc1cc([N+](=O)[O-])ccc1N`, the max response was -15.5% (inactive).

Turning to `CN[C@@H]1[C@@H](O)[C@@H](O[C@@H]2[C@H](O)[C@H](O[C@H]3OC(CN)=CC[C@H]3N)[C@@H](N)C[C@H]2N)OCC1(C)O` (stereo not given in full), the max response is 1.03% (inactive).

As for `Cc1ccc(S(=O)(=O)NC(=O)NC2CCCCCCC2)cc1`, the max response was 0.902% (inactive).

With `CC1=CC[C@H](CC=O)C1(C)C`, the max response is 1.6% (inactive).

On to `O=P(O)(O)OCC(O)CO` (stereo not given), for which the max response is -2.63% (inactive).

As for `OC[C@@H](O)[C@H](O)[C@@H](O)[C@@H](O)CO`, the max response was 0.901% (inactive).

Turning to `COC(OC)C(C)c1ccccc1` (stereo not given), the max response is 5.02% (inactive).

Consider `CCCCCCCCC(=O)OCC`, for which the max response was 9.15% (inactive).

Turning to `Cc1cccc(Nc2ccncc2S(=O)(=O)NC(=O)NC(C)C)c1`, the max response was -1.39% (inactive).

For `Cc1nc2n(c(=O)c1CCN1CCC(C(=O)c3ccc(F)cc3)CC1)CCS2`, the Potency is 6.01 µM (active).

In the case of `C=CC(C)(O)CC/C=C(\C)CC` (stereo not given), the max response was 5.46% (inactive).

For `CC(C)C(=O)c1ccccc1`, the max response was -17.8% (inactive).

`O=C1CC[C@H](C(=O)N2CCCCC2)N1`: the max response was -2.81% (inactive).

For the compound `CO[Si](CCCS)(OC)OC`, the max response was 0.328% (inactive).

Take `O=C(Nc1cccc(C2=NCCN2)c1)Nc1cccc(C2=NCCN2)c1`: the max response was -2.84% (inactive).

Consider `CC(C)C(=O)Nc1cccc(C(F)(F)F)c1`, for which the max response is -2.33% (inactive).

Take `C=CCOc1cc(Cl)ccc1C(=O)NCCN(CC)CC`: the max response is -13.3% (inactive).

With `COc1ccc(N=Nc2cc(C)c(N=Nc3ccc(S(=O)(=O)O)cc3)cc2OC)cc1`, the max response was -2.91% (inactive).

Turning to `Cc1ccccc1OCC1CO1` (stereo not given), the max response was -1.66% (inactive).

For the compound `CCCCC(C)C(=O)O` (stereo not given), the max response is -5.74% (inactive).

As to `O=S(=O)(O)c1cc(O)ccc1O`, the max response is 9.53% (inactive).

On to `C1CCN2C[C@@H]3C[C@@H](CN4CCCC[C@@H]34)[C@H]2C1`, for which the max response is 1.31% (inactive).

Consider `CCN1CN(CC)CN(CC)C1`, for which the max response is 4.59% (inactive).

As for `CCOC(=O)CC#N`, the max response was -0.316% (inactive).

`CCCCCCCCCCCCCC(=O)OC`: the max response is 12.2% (inactive).

Take `CC(=O)/C=C/c1ccco1`: the max response was 7.79% (inactive).

Take `CC(C)(C)NCCO`: the max response was 6.71% (inactive).

In the case of `CC(C)COC(=O)CC(C(=O)OCC(C)C)S(=O)(=O)O` (stereo not given), the max response was -3.15% (inactive).

With `Cn1c(=O)c2c(ncn2CC2OCCO2)n(C)c1=O`, the max response is 7.08% (inactive).

`Cc1ccc2c(c1)c1c3n2CCNC3CCC1` (stereo not given): the max response is 0.813% (inactive).

Turning to `COC(/C=C(\C)CCC=C(C)C)OC`, the max response was 4.55% (inactive).

Take `CCN(CCO)c1cccc(C)c1`: the max response is 6.86% (inactive).

In the case of `CCCO`, the max response is 1.64% (inactive).

With `CC(=O)c1ccc(OCC(=O)N2CCCCC2)cc1`, the max response was 1.3% (inactive).

As for `Cc1nc([N+](=O)[O-])cn1-c1ccc([N+](=O)[O-])cc1`, the max response is 4.25% (inactive).

As to `O=C(O)c1c(Cl)ccc(Cl)c1Cl`, the max response was 5.49% (inactive).

In the case of `CCC(=O)c1ccc(O)cc1`, the max response is -7.06% (inactive).
